# Measured values reported in PubChem BioAssay AID596 (National Center for Advancing Translational Sciences (NCATS), 2007).
# Out of some 71,000 compounds screened, about 1,400 (2%) were called active. Roughly 3% stayed inconclusive and do not appear here. Many of the other results were omitted from the sample, so actives are more common in it than they were. Values without a mark were called inactive. Calls come from the whole dose curve; as a rule, active = well fitted curve in the direction sought with a large enough effect; inconclusive = small, poorly fitted or top-dose-only effect; inactive = no such curve, though single readings can be large or run the other way.
# Molecular target: Microtubule-associated protein tau (Homo sapiens) (UniProt P10636)
# Test: qHTS Assay for Tau Filament Binding;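 note: actives lower thioflavin S fluorescence by blocking filaments or displacing dye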
# Settings: recombinant tau filaments, thioflavin S fluorescence, 15 h, filaments grown with octadecylsulfate alongside compound; series mostly up to 57.1 µM; activity change, negative = inhibition: at the top concentration
# From the text: NIH Molecular Libraries Screening Centers Network [MLSCN]
# NIH Chemical Genomics Center [NCGC]
# Assay Provider: Jeffrey A. Kuret, Ohio State University
# Tau monomers form filaments in vitro in the presence of anionic detergents or fatty acids. The dye Thioflavine S (ThS) binds to tau filaments and upon binding, increases in fluorescence several fold. Small molecules that displace ThS binding or prevent filament binding are identified by a reduction in ThS fluorescence. This assay used histidine-tagged, recombinant human tau protein containing the products of exons 2, 3, and 10 that was provided by Jeff Kuret, Ohio State University. To form filaments, 1 uM tau was incubated with 30 uM sodium octadecylsulfate (ODS) in reagent buffer (10 uM thioflavine S, 5 mM 1,4-dithioerythreitol (DTT), 100 mM sodium chloride, 10 mM HEPES pH 7.4) for 15 hrs at 37 C.
# NCGC Assay Protocol Summary:
# Assay Steps. Two uL/well of 2 uM tau in reagent buffer (10 uM thioflavine S, 5 mM DTT, 100 mM sodium chloride, 10 mM HEPES pH 7.4) was dispensed into solid black 1536-well plates. Twenty-three nL compound was transferred to the assay plate after which 2 uL/well of 60 uM ODS in reagent buffer was dispensed for a final assay volume of 4 uL /well. Following 15 hours of incubation at 37 C, fluorescence was detected by an Envision (Perkin Elmer) using 450/8 nm excitation and 510/23 nm emission.
# Keywords: NIH Roadmap, MLSCN, MLI, MLSMR, qHTS, NCGC, Alzheimer's disease, Neurofibrillary lesions, tau, tubulin assembly, microtubule stability, cytoskeletal integrity, fibrillization, thioflavin dyes, Amyloidgenic
# % is set by controls: 0 for no effect and ±100 for the full control effect; potency is the fitted concentration of half-maximal effect.
# Microtubule-associated protein tau (Homo sapiens), sequence (P10636 whole entry, looked up): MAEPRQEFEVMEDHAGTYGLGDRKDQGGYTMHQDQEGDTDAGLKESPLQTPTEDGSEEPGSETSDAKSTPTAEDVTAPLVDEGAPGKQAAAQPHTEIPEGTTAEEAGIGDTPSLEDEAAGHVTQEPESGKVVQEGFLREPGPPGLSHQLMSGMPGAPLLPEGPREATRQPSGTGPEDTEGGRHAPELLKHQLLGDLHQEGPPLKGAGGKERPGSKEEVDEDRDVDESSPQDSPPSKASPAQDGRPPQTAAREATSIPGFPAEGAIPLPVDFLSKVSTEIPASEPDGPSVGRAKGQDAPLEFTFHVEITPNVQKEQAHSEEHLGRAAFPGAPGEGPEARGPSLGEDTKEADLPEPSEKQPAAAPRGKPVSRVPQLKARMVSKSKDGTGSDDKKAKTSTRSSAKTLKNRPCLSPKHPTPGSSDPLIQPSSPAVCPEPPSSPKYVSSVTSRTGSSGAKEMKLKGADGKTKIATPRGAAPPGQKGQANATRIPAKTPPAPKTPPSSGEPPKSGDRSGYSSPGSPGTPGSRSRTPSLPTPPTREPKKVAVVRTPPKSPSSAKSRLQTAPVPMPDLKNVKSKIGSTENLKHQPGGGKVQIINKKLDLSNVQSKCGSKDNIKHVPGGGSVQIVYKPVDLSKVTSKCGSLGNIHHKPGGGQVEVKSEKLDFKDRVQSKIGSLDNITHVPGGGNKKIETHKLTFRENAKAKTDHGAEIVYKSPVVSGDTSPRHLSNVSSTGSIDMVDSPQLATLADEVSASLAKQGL
Structure (SMILES),"activity change, negative = inhibition",Potency
CCCC[C@H]1C(=O)N(c2ccccc2)N(c2ccc(O)cc2)C1=O,-14.5% [at 25.6 µM],
CCOc1ccc(NCCC(=O)c2ccc3c(c2)OCO3)cc1,,25.1 µM (active)
COc1ccc(Cc2nnc(NS(=O)(=O)Cc3ccccc3)s2)cc1,-0.8%,
COc1ccc(S(=O)(=O)Nc2ccc3c(c2)OCO3)cc1Cl,,20 µM (active)
CN1CCN(c2ccc(NC(=O)COc3ccc(Cl)cc3Cl)cc2)CC1,3.5%,
CCn1c(=N)c(C(=O)NCCCOC)cc2c(=O)n3cccc(C)c3nc21,-2.4%,
COC(=O)c1ccc(CN(c2ccccc2OC)S(=O)(=O)c2cccs2)o1,5.3%,
COC(=O)c1ccc2c(=O)n(CC3CCCO3)c(=S)[nH]c2c1 (stereo unspecified),6.1%,
COc1cccc(-c2nc(Nc3ccncc3)c3ccccc3n2)c1,105%,
CCOc1cc(NC(=O)c2ccco2)c(OCC)cc1NC(=O)COc1ccccc1,-5.3%,
N#Cc1c(N)sc2c1CCN(C(=O)OCc1ccccc1)C2,,15.8 µM (active)
COC(=O)C1(Cc2ccccc2)C=C2C(=C(C)C(=O)C2C)CN1 (stereo unspecified),21.1%,
COc1cccc(Nc2ncc3ncc(=O)n(C4CC4)c3n2)c1,,12.6 µM (active)
CCCn1c(SCC(N)=O)nnc1C(C)C,2.8%,
c1cnn(-c2cc(N3CCOCC3)ncn2)c1,-1.2%,
Cc1cc2ccccc2n2c(SCC(=O)N3CCN(C(=O)c4ccco4)CC3)nnc12,6%,
CC[C@@H]1Cc2cc(O)ccc2C2=C1c1ccc(O)cc1C[C@H]2CC,,25.1 µM (active)
O=C(OC1CCOC1=O)c1ccc(-c2nc3ccccc3s2)s1 (stereo unspecified),-28.6%,
O=S(=O)(NCc1cccnc1)c1ccc(Br)s1,-1.9%,
CCOc1ccc(NC(=O)CCS(=O)(=O)c2cccc3nsnc23)cc1,-9.9%,
COc1ccc(Cc2nnc(NC(=O)Cc3cccs3)s2)cc1,,25.1 µM (active)
CCCCC(CC)CN (stereo unspecified),,inactive
CC(C)CSC[C@@H]1O[C@H](n2cnc3c(N)nccc32)[C@H](O)[C@@H]1O,-0.6% [at 11.4 µM],
COC(=O)[C@@]1(C)C=C[C@@H](Cc2ccccc2)N1C(C)=O,-6.5%,
COC(=O)Nc1ncc(CN2C(=O)c3ccccc3C2=O)s1,1.9%,
COC(=O)CCCCCN1C(=O)NC(c2ccc(-c3ccccc3)cc2)C(C(=O)OCc2ccccc2)=C1C (stereo unspecified),-3.4%,

Structure (SMILES),"activity change, negative = inhibition",Potency
CC(C)CO,-6.5%,
COc1ccc(-c2n[nH]c(C)c2-c2ccc(OC)c(OC)c2)c(O)c1,1.1%,
O=C1C(c2[nH]c3ccccc3c2O)=Nc2ccccc21,-20%,
COC(=O)[C@H]1C[C@@H]1[C@H](NC(=O)Oc1ccc(F)cc1)c1ccccc1,-3.2%,
COCCCn1c2nc3ccccc3nc2c2c(=O)n(Cc3ccc(Cl)cc3)c(C)nc21,13.7%,
c1coc(-c2nc3nc4ccccc4n3nc2-c2ccco2)c1,,3.16 µM (active)
O=C(NCc1ccco1)c1cccn2c(=O)c3cc(Br)ccc3nc12,,25.1 µM (active)
CCOc1cc(C(=S)N2CCOCC2)ccc1O,1%,
COC(=O)c1ccc(C(NC(=O)OCc2ccccc2)/C(C)=C/[C@@H](C)C(=O)NCc2cc(C)on2)cc1 (stereo partly specified),-4.6%,
O=[n+]1c2c(n([O-])c3cc(Br)ccc31)CCC2,,25.1 µM (active)
Cc1ccc2oc(=O)ccc2c1,4.9%,
Cc1cccc(NC(=O)CSC(N)=O)c1C,3.4%,
CO[C@@H]1/C=C\O[C@]2(C)Oc3c(C)c(O)c4c(O)c(c(CN(C)C)c(O)c4c3C2=O)NC(=O)/C(C)=C\C=C[C@@H](C)[C@@H](O)[C@H](C)[C@@H](O)[C@H](C)[C@H](OC(C)=O)[C@@H]1C,3.4% [at 11.4 µM],
COc1ccccc1-c1nc(N2CCN(C)CC2)c2ccccc2n1,-25.5%,
C[C@H](CCC(=O)O)[C@H]1CC[C@@H]2[C@H]3CC[C@H]4C[C@H](O)CC[C@@]4(C)[C@@H]3CC[C@@]21C,11.3% [at 11.4 µM],
O=C1c2ccccc2-c2ncnc3c(N4CCOCC4)cc(N4CCOCC4)c1c23,,5.01 µM (active)
Brc1ccc(OCCn2ccnc2)cc1,-24.1%,
COCCn1c(=O)c(-c2cc(F)cc(F)c2)nc2cncnc21,-1.7%,
CC1CCCC(NC(=O)CSc2nccn2C)C1C (stereo unspecified),9%,
C=C(C)C1CC=C(C)C(O)C1 (stereo unspecified),3.7%,
CC(C)n1c(SCC(=O)Nc2ccccc2N2CCCCC2)nc2c1c(=O)n(C)c(=O)n2C,5%,
C/C(CC(O)(/C=N/O)c1ccccc1)=N\O (stereo unspecified),-19.4%,
O=C1NC(=O)[C@@](Cc2ccccc2)(c2cccnc2)N1,-0.4% [at 11.4 µM],
C[C@@H]1O[C@@H](O[C@@H]2[C@@H](O)[C@H](OCCc3ccc(O)c(O)c3)O[C@H](CO[C@@H]3O[C@H](CO)[C@@H](O)[C@H](O)[C@H]3O)[C@H]2OC(=O)/C=C/c2ccc(O)c(O)c2)[C@H](O)[C@H](O)[C@H]1O,5.1%,
N/C(=N\c1nc2ccccc2o1)NC(=O)C(Cc1ccccc1)N1C(=O)c2ccccc2C1=O (stereo unspecified),,12.6 µM (active)
